Compounds without any hit were thinned out: in the full panel of roughly 83,000, 20% have a hit.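 Single-concentration screen, 48 h exposure, 96-well plates. Endpoint: percent growth. Below 10 = active.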 Values without a mark were called inactive. Active and inactive are the calls of the source.

Test systems include DU-145 prostate; K-562 leukemia; MALME-3M melanoma; MDA-MB-231 breast; RXF 393 renal; SF-268 CNS; SF-295 CNS; SF-539 CNS; UACC-257 melanoma; M14 melanoma; HCT-15 colon; HT29 colon; SNB-75 CNS; SNB-19 CNS; PC-3 prostate; SK-MEL-5 melanoma; UACC-62 melanoma; LOX IMVI melanoma; SK-MEL-28 melanoma; U251 CNS.
Holding throughout (assay): NCI-60 one-dose screen, 48 h (100 = growth as untreated, 0 = no growth, -100 = all killed)
Common to all, as to conditions: 10 µM unless noted

Regarding `CCCNc1nc(SC)nc(-c2cccc(N)c2)c1C#N`, the growth with DU-145 prostate was 109%; with K-562 leukemia, 96.8%; with MALME-3M melanoma, 98%; in the experiment on MDA-MB-231 breast it was 83.1%; in the experiment on RXF 393 renal it was 105%; with SF-268 CNS, 91.6%. Besides, the growth with SF-295 CNS was 98.7%; in the experiment on SF-539 CNS it was 102%; with UACC-257 melanoma, 111%; with M14 melanoma, 101%; with HCT-15 colon it was 102%; in the experiment with HT29 colon it was 116%. For the same compound, the growth with SNB-75 CNS is 54.5%; with SNB-19 CNS, 91.6%; in the experiment on PC-3 prostate, 93.6%; in the experiment with SK-MEL-5 melanoma, 97.2%; with UACC-62 melanoma, 89.4%; in the experiment on LOX IMVI melanoma, 94.1%. The growth in the experiment with SK-MEL-28 melanoma was 121%.
`C[C@H](CCC(=O)O)[C@H]1CC[C@H]2[C@@H]3CC[C@@H]4/C(=C\c5ccco5)C(=O)/C(=C\c5ccco5)C[C@]4(C)[C@H]3CC[C@]12C`: the growth in the experiment with DU-145 prostate was 66.5%; in the experiment on K-562 leukemia, 30%; in the experiment with MALME-3M melanoma, 58.1%; in the experiment on MDA-MB-231 breast, 107%; in the experiment with RXF 393 renal, 45.1%; with SF-268 CNS it was 80.6%. Besides, the growth with SF-295 CNS was 70.6%; in the experiment with SF-539 CNS it was 76.3%; in the experiment on UACC-257 melanoma it was 51.6%; in the experiment on M14 melanoma, 52.5%; with HCT-15 colon, 28.5%; in the experiment on HT29 colon, 59.6%. Moreover, the growth in the experiment on SNB-75 CNS is 101%; in the experiment on SNB-19 CNS, 79%; with PC-3 prostate, 52.6%; with SK-MEL-5 melanoma, 47.4%; with UACC-62 melanoma, 17.2%; with LOX IMVI melanoma, 31.6%. Also, in the experiment on SK-MEL-28 melanoma, the growth was 44.3%.
On to `CSc1nc(NCCO)c(C#N)c(-c2cccc(N)c2)n1`, for which the growth is 106% in the experiment on DU-145 prostate; 94.4% with K-562 leukemia; 101% with MALME-3M melanoma; 86.4% in the experiment with MDA-MB-231 breast; 113% in the experiment on RXF 393 renal; 96.2% in the experiment on SF-268 CNS. For the same compound, the growth is 96.9% in the experiment on SF-295 CNS; 91.7% with SF-539 CNS; 100% in the experiment with UACC-257 melanoma; 100% with M14 melanoma; 98.1% with HCT-15 colon; 108% with HT29 colon. For the same compound, the growth in the experiment with SNB-75 CNS is 58.5%; with SNB-19 CNS, 96%; with PC-3 prostate it was 94.7%; in the experiment on SK-MEL-5 melanoma it was 96.5%; in the experiment on UACC-62 melanoma it was 94.8%; in the experiment with LOX IMVI melanoma, 93.5%. In addition, the growth in the experiment with SK-MEL-28 melanoma was 116%.
With `CNC(=O)c1cc(Oc2ccc3nc(NC(=O)Nc4ccc(N5CCC(N(C)C)CC5)cc4)sc3c2)ccn1`, the growth in the experiment with DU-145 prostate is 74.1%; with K-562 leukemia, 2.09% (active); in the experiment on MALME-3M melanoma, 56.1%; with MDA-MB-231 breast, 85.6%; in the experiment on RXF 393 renal it was 61.5%; in the experiment with SF-268 CNS it was 84.7%. The growth is 98.9% with SF-295 CNS; 73.4% in the experiment with SF-539 CNS; 105% in the experiment on UACC-257 melanoma; 94% in the experiment with M14 melanoma; 74.8% with HCT-15 colon; 20.1% with HT29 colon. In addition, the growth with SNB-75 CNS is 86.4%; with U251 CNS, 57.6%; in the experiment on PC-3 prostate it was 95.1%; in the experiment with SK-MEL-5 melanoma, 86.1%; with UACC-62 melanoma, 99.2%; with LOX IMVI melanoma, 69.9%. For the same compound, in the experiment on SK-MEL-28 melanoma, the growth is 87.7%.
Take `Cc1nn(-c2ccccc2)c2nc(C)n(-c3ccc(Br)cc3)c(=O)c12`: the growth was 8.77% (active) with DU-145 prostate; 9.29% (active) with K-562 leukemia; 45.9% in the experiment on MALME-3M melanoma; 50.3% with MDA-MB-231 breast; -15.8% (active) with RXF 393 renal; 51.2% with SF-268 CNS. In addition, the growth in the experiment with SF-295 CNS is 4.98% (active); with SF-539 CNS, -5.52% (active); in the experiment on UACC-257 melanoma it was 60%; in the experiment with M14 melanoma, 9.88% (active); in the experiment on HCT-15 colon, 17.4%; in the experiment on HT29 colon, -15.7% (active). For the same compound, the growth in the experiment with SNB-75 CNS is -6.84% (active); with SNB-19 CNS, 47.5%; with PC-3 prostate it was 26.4%; in the experiment with SK-MEL-5 melanoma it was 5.34% (active); in the experiment with UACC-62 melanoma it was 38.7%; in the experiment on LOX IMVI melanoma, 45.6%. For the same compound, the growth in the experiment on SK-MEL-28 melanoma is 69.3%.
As for `O=C1Nc2c(ccc(Cl)c2Cl)/C1=C/c1cc(Br)c(O)c(Br)c1`, the growth in the experiment with DU-145 prostate is 84.6%; in the experiment on K-562 leukemia, 51.8%; in the experiment on MALME-3M melanoma it was 29.4%; in the experiment with MDA-MB-231 breast it was 74.8%; in the experiment with RXF 393 renal it was 75.9%; with SF-268 CNS, 75.7%. For the same compound, the growth with SF-295 CNS was 13.4%; with SF-539 CNS, 51.6%; in the experiment with UACC-257 melanoma it was 40%; in the experiment on M14 melanoma it was 33.2%; in the experiment on HCT-15 colon, 52.4%; in the experiment on HT29 colon it was 56.6%. In addition, the growth in the experiment with SNB-75 CNS was 70.2%; in the experiment with U251 CNS it was 66.2%; in the experiment with PC-3 prostate it was 59.4%; in the experiment with SK-MEL-5 melanoma, 23.2%; with UACC-62 melanoma it was 26.1%; in the experiment with LOX IMVI melanoma it was 59.6%. For the same compound, the growth in the experiment with SK-MEL-28 melanoma is 58.3%.
With `Cc1ccc2c(c1)C(=O)c1c-2c(OCCCN(C)C)nc2ccccc12`, the growth is 34.3% in the experiment on DU-145 prostate; -59.4% (active) in the experiment on K-562 leukemia; -71.7% (active) in the experiment on MALME-3M melanoma; -22.7% (active) with MDA-MB-231 breast; 30.1% in the experiment on RXF 393 renal; 30.8% with SF-268 CNS. Besides, the growth in the experiment on SF-295 CNS was 60%; with SF-539 CNS, 14.4%; in the experiment with UACC-257 melanoma it was 69.5%; with M14 melanoma it was -82.2% (active); in the experiment on HCT-15 colon, -17.8% (active); in the experiment on HT29 colon, -33% (active). The growth was 38.5% with SNB-75 CNS; 4.38% (active) in the experiment with U251 CNS; 18.6% with PC-3 prostate; 28.5% with SK-MEL-5 melanoma; -66% (active) with UACC-62 melanoma; -71.9% (active) in the experiment on LOX IMVI melanoma. For the same compound, the growth in the experiment on SK-MEL-28 melanoma is -54% (active).
Take `OC(c1cc(-c2ccccc2)nc2ccc(Cl)cc12)C1CCCCN1` (stereo unspecified): the growth in the experiment on DU-145 prostate is 60.1%; in the experiment on K-562 leukemia, -18.4% (active); with MALME-3M melanoma, -41.3% (active); with MDA-MB-231 breast, -30.5% (active); with RXF 393 renal, 56.3%; in the experiment with SF-268 CNS it was 60.7%. In addition, the growth in the experiment on SF-295 CNS was 96.2%; in the experiment on SF-539 CNS it was 67.5%; with UACC-257 melanoma, 70.9%; with M14 melanoma, -66.3% (active); in the experiment on HCT-15 colon, -12.3% (active); with HT29 colon it was -3.87% (active). For the same compound, the growth in the experiment with SNB-75 CNS is 61.9%; in the experiment on U251 CNS, 21.5%; in the experiment on PC-3 prostate, 49.4%; in the experiment on SK-MEL-5 melanoma, -5.63% (active); in the experiment on UACC-62 melanoma, -31.2% (active); in the experiment with LOX IMVI melanoma, -83.2% (active). For the same compound, in the experiment on SK-MEL-28 melanoma, the growth was -76.9% (active).
For the compound `N#Cc1c(N)nc(N)nc1Nc1ccc(Br)cc1`, the growth in the experiment on DU-145 prostate was 98.7%; with K-562 leukemia, 99%; in the experiment on MALME-3M melanoma, 107%; in the experiment on MDA-MB-231 breast, 87.3%; in the experiment with RXF 393 renal, 94.3%; in the experiment with SF-268 CNS it was 92.5%. The growth with SF-295 CNS is 91%; in the experiment with SF-539 CNS, 89.6%; in the experiment on UACC-257 melanoma, 92%; with M14 melanoma, 163%; in the experiment on HCT-15 colon it was 103%; with HT29 colon, 93.9%. In addition, the growth in the experiment with SNB-75 CNS was 96.8%; in the experiment with U251 CNS it was 96.9%; with PC-3 prostate, 79.1%; in the experiment with SK-MEL-5 melanoma, 89.6%; in the experiment on UACC-62 melanoma, 86.4%; in the experiment with LOX IMVI melanoma, 92.4%. For the same compound, in the experiment with SK-MEL-28 melanoma, the growth is 110%.

The values above are taken from PubChem BioAssay (NCI).
